# Measured values reported in PubChem BioAssay AID434994 (NMMLSC, 2010).
# Some of the results follow. Calls of active or inactive are those of the source.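 How the source made its calls: active means superoxide signal below 65% of the plate average of sample wells; inactive means the rest.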
# Assay: superoxide lowering in aged yeast cells, confirmation, cherry picked compounds (AID 434994);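 further: cells aged with compound for 7 days at 30 degrees C before staining; 100% equals mean DHE fluorescence of all compound wells on the plate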
# Settings: S. cerevisiae aging, superoxide DHE fluorescence; at 10 µM; stronger effect = lower value
row,SMILES,superoxide response (% of plate)
1,CN1CCN(C(=S)SCC(=O)Nc2ccc(Cl)cc2C(=O)c2ccccc2)CC1,111% (inactive)
2,C[C@]12CCC3C(CC[C@H]4C[C@@H](O)CC[C@]34C)C1C[C@@H](O)[C@H]2O (some centres not stated),90.6% (inactive)
